About 79,000 compounds went through this panel and 15% of them were active in at least one assay; those are over-represented in the sample as a whole. Calls of active or inactive are those of the source. No stated cut-off is given here; in the data, active means growth inhibition above about 70%; inactive means the rest.
Columns and labels:
[1] = NCI Yeast Anticancer Drug Screen. Data for the wt2 strain (AID 169);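 further: 0% = growth of vehicle-treated yeast cultures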; details: S. cerevisiae wt2 strain growth inhibition, hits give high values
Outline: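 Genetically defined yeast strains from a DNA-repair/cell-cycle panel were used. Compound-exposed yeast growth was measured, and the inhibition was calculated relative to vehicle treatment.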

[2] = NCI Yeast Anticancer Drug Screen. Data for the mlh1 strain (AID 171);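 further: 0% = growth of vehicle-treated control cultures of the same strain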; details: S. cerevisiae mlh1 strain growth inhibition, hits give high values
Outline: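 Here the genetically defined yeast mutant is grown with each compound, and the extent to which its growth falls below that of vehicle-exposed cells is reported.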

[3] = NCI Yeast Anticancer Drug Screen. Data for the mlh1 rad18 strain (AID 175); details: S. cerevisiae mlh1 rad18 strain growth inhibition, hits give high values
Outline: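 In this whole-cell yeast screen, a strain with altered DNA damage repair is challenged with compound, and its growth is measured against matched vehicle-treated controls.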

[4] = NCI Yeast Anticancer Drug Screen. Data for the rad18 strain (AID 177); details: S. cerevisiae rad18 mutant growth inhibition, hits give high values
Outline: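 Screen uses a yeast strain with a defined lesion in DNA damage repair; compound effect is read as loss of growth compared to untreated vehicle cultures.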

[5] = NCI Yeast Anticancer Drug Screen. Data for the rad52 strain (AID 147);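 further: 0% = growth of vehicle-treated control cultures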; details: S. cerevisiae rad52 mutant growth inhibition, hits give high values
Outline: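 Measured: yeast growth inhibition. System: strain with a defined DNA damage repair alteration. Reference: vehicle-treated control cultures.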

[6] = NCI Yeast Anticancer Drug Screen. Data for the wt1 strain (AID 149);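 further: 0% = growth of vehicle-treated wt1 cultures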; details: S. cerevisiae wt1 strain (SPY 50644) growth inhibition, hits give high values
Outline: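 Using yeast strain wt1, compound-induced growth inhibition was determined against vehicle-treated cultures.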

[7] = NCI Yeast Anticancer Drug Screen. Data for the rad50EPP+ strain (AID 151);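 further: 0% = growth of vehicle-treated control cultures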; details: S. cerevisiae rad50 mutant strain, hits give high values
Outline: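 One strain with a rad50 alteration (rad50EPP+) was compound-treated, its growth then compared to that of vehicle controls.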

[8] = NCI Yeast Anticancer Drug Screen. Data for the mgt1 strain (AID 153); details: S. cerevisiae mgt1 mutant growth inhibition, hits give high values
Outline: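 After exposure of the mgt1 yeast mutant to compound, growth was measured and reported as inhibition compared with vehicle controls.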

[9] = NCI Yeast Anticancer Drug Screen. Data for the rad50 strain (AID 155);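 further: 0% = growth of vehicle-only cultures of the same strain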; details: S. cerevisiae rad50 strain growth inhibition, hits give high values
Outline: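 Relative growth inhibition (compound vs vehicle) was measured in yeast with a defined repair-gene alteration.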

[10] = NCI Yeast Anticancer Drug Screen. Data for the mec2-1 strain (AID 157); details: S. cerevisiae mec2-1 strain, hits give high values
Outline: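 Test agents were screened against the mec2-1 yeast strain, with defined DNA repair or cell cycle alteration. Growth was scored as inhibition against vehicle-only controls.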

[11] = NCI Yeast Anticancer Drug Screen. Data for the rad14 strain (AID 159);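 further: 0% = growth of vehicle-treated control cultures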; details: S. cerevisiae rad14 strain growth inhibition, hits give high values
Outline: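 Screen for anticancer potential: a yeast strain altered in DNA damage repair is grown with compound, and reduced growth is quantified against vehicle controls.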

[12] = NCI Yeast Anticancer Drug Screen. Data for the sgs1 mgt1 strain (AID 161);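 further: 0% = growth of cultures given vehicle only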; details: S. cerevisiae sgs1 mgt1 strain, hits give high values
Outline: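 Read-out: growth inhibition vs vehicle controls. Cells: mutant yeast strain deficient in DNA damage repair.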

[13] = NCI Yeast Anticancer Drug Screen. Data for the CLN2oe strain (AID 163);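 further: 0% = growth of vehicle-only control cultures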; details: S. cerevisiae CLN2oe strain, hits give high values
Outline: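 Here, growth inhibition in a cell-cycle-altered yeast strain after compound exposure was quantified against vehicle control growth.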

[14] = NCI Yeast Anticancer Drug Screen. Data for the cln2 rad14 strain (AID 165);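 further: 0% = growth equal to vehicle treated cultures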; details: S. cerevisiae cln2 rad14 strain, hits give high values
Outline: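 Growth of compound-exposed yeast (cln2 rad14 genotype) measured and expressed as inhibition relative to vehicle.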

[15] = NCI Yeast Anticancer Drug Screen. Data for the bub3 strain (AID 167); details: S. cerevisiae bub3 mutant strain, hits give high values
Outline: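 Screening used yeast with an engineered genetic alteration affecting cell cycle control. Compound-exposed cultures were compared with vehicle cultures, and reduced growth was taken as inhibition.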

[16] = NCI Yeast Anticancer Drug Screen. Data for the sgs1 strain (AID 173);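 further: 0% = growth of vehicle-only control cultures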; details: S. cerevisiae sgs1 mutant, hits give high values
Outline: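 Relative growth inhibition, referenced to vehicle, was determined in a yeast strain with a defined alteration affecting DNA damage repair or cell cycle control after compound exposure.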

[17] = at 5.0 µM (retest, dose inferred, filed as 0.5)
[18] = at 50.0 µM (retest, dose inferred, filed as 5.0)

Measured: growth inhibition

Cc1ccc(C2C(Cl)C(=O)N2n2cnc3ccccc3c2=O)cc1 (stereo unspecified)
inactive: [1]; at 1.2 µM -15% | [1]; at 3.7 µM -19% | [1]; at 11.0 µM -18% | [1]; at 33.0 µM -23% | [1]; at 100.0 µM -8% | [2]; at 1.2 µM -39% | [2]; at 3.7 µM -39% | [2]; at 11.0 µM -41% | [2]; at 33.0 µM -34% | [2]; at 100.0 µM -4% | [3]; [17] -9% | [3]; [18] 6% | [3]; at 50.0 µM -11.2% | [4]; at 1.2 µM -1% | [4]; at 3.7 µM 6% | [4]; at 11.0 µM -1% | [4]; at 33.0 µM -7% | [4]; at 100.0 µM -5%

O=c1ssc2ncccc12
inactive: [5]; at 1.2 µM 3% | [5]; at 3.7 µM 15% | [6]; at 1.2 µM 2% | [6]; at 3.7 µM -2% | [6]; at 11.0 µM 11% | [6]; at 33.0 µM 47% | [7]; at 1.2 µM -5% | [7]; at 3.7 µM 6% | [7]; at 11.0 µM 45% | [8]; at 1.2 µM -1% | [8]; at 3.7 µM 10% | [8]; at 11.0 µM 41% | [9]; at 1.2 µM 15% | [9]; at 3.7 µM 49% | [9]; [17] 24% | [10]; at 1.2 µM 3% | [10]; at 3.7 µM 6% | [10]; [17] 14% | [10]; at 11.0 µM 29% | [11]; at 1.2 µM 7% | [11]; at 3.7 µM 14% | [11]; at 11.0 µM 49% | [12]; [17] 31% | [13]; at 1.2 µM -7% | [13]; at 3.7 µM 6% | [13]; at 11.0 µM 45% | [14]; [17] 21% | [14]; at 50.0 µM 49.6% | [15]; at 1.2 µM 2% | [15]; at 3.7 µM 4% | [15]; [17] 23% | [15]; at 11.0 µM 36% | [2]; at 1.2 µM 9% | [2]; at 3.7 µM 20% | [2]; at 11.0 µM 56% | [16]; at 1.2 µM 4% | [16]; at 3.7 µM 12% | [3]; [17] 56% | [4]; at 1.2 µM 7% | [4]; at 3.7 µM 27%
active: [5]; at 11.0 µM 71% | [5]; at 33.0 µM 95% | [5]; at 100.0 µM 99% | [6]; at 100.0 µM 97% | [7]; at 33.0 µM 86% | [7]; at 100.0 µM 97% | [8]; at 33.0 µM 84% | [8]; at 100.0 µM 99% | [9]; at 11.0 µM 82% | [9]; at 33.0 µM 97% | [9]; [18] 99% | [9]; at 50.0 µM 97.1% | [9]; at 100.0 µM 99% | [10]; at 33.0 µM 83% | [10]; [18] 96% | [10]; at 50.0 µM 91.2% | [10]; at 100.0 µM 97% | [11]; at 33.0 µM 97% | [11]; at 100.0 µM 99% | [12]; [18] 96% | [12]; at 50.0 µM 93.2% | [13]; at 33.0 µM 85% | [13]; at 100.0 µM 97% | [14]; [18] 90% | [15]; at 33.0 µM 87% | [15]; [18] 97% | [15]; at 50.0 µM 93.2% | [15]; at 100.0 µM 98% | [2]; at 33.0 µM 95% | [2]; at 100.0 µM 99% | [16]; at 11.0 µM 72% | [16]; at 33.0 µM 96% | [16]; at 100.0 µM 99% | [3]; [18] 98% | [3]; at 50.0 µM 96.7% | [4]; at 11.0 µM 74% | [4]; at 33.0 µM 97% | [4]; at 100.0 µM 99%

From PubChem BioAssay (NCI)
